The text below walks through data of PubChem BioAssay (EPA / NIEHS).

Activity calls are given as the source filed them. Rule for the calls: active = hit-call score of the fitted dose curve at least 0.9, where 1 is the maximum; inactive = score below 0.9.

By AC50 is commonly meant the concentration at which the activity in the assay is half-maximal.

Read-out in the first assay: Human Leukocyte Antigen - DR isotype (HLADR), HLA-DRA (gene 3122)
The assay can be described thus: BSK_3C_HLADR: BioMAP Diversity Plus: 3C Assay for Human Leukocyte Antigen - DR isotype (HLADR) Biomarker Activity (AID 2283019).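 For outcome: ELISA of cell-surface HLA-DR on HUVEC 24 h after dosing.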 Conditions: primary human endothelial cells (HUVEC); actives raise or lower the signal. The essentials: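 Bidirectional fitting against DMSO was applied to the HLA-DR ELISA signal from human umbilical vein endothelial cells, 24 h post-dose. Cytotoxicity came from parallel SRB total-protein staining; 3C proliferation was counted by SRB at 48 h.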
`CN(C)C(=O)NC1(c2ccccc2)CCN(CCC[C@]2(c3ccc(Cl)c(Cl)c3)CCCN(C(=O)c3ccccc3)C2)CC1`: the result was inactive.

On to `CCCCOC(=O)CCCCC(=O)OCCCC`, for which the result was inactive.

For the compound `C=CCCCCCCCCCCCC`, the outcome was inactive.

Take `Nc1nc(Cl)nc2c1ncn2[C@H]1C[C@H](O)[C@@H](CO)O1`: the outcome was inactive.

Consider `Cc1ccc(C(C)(C)C)c(O)c1`, for which the result was inactive.

For `Oc1ccccc1O`, the AC50 was 5.45 µM (active).

`CCCCC(CC)COC(=O)CCCCCCCC(=O)OCC(CC)CCCC` (stereo not given): the result was inactive.

Regarding `CC(=O)[C@@]1(O)CC[C@H]2[C@@H]3CCC4=CC(=O)CC[C@]4(C)[C@H]3CC[C@@]21C`, the outcome was inactive.

Consider `CCCCCCCCCCCCCCOS(=O)(=O)O`, for which the result was inactive.

Regarding `Nc1nc(=S)c2[nH]cnc2[nH]1`, the result was inactive.

`CC(C)c1cccc(C(C)C)c1`: the result was inactive.

With `CS(=O)(=O)c1ccc([C@@H](C[C@H]2CCC(=O)C2)C(=O)Nc2cnccn2)cc1Cl`, the outcome was inactive.

`CC(C)(O)c1ccc(CNC(=O)c2cccnc2Oc2ccc(F)cc2)cc1`: the result was inactive.

Regarding `O=NO`, the outcome was inactive.

In the case of `CCCCC(CC)CO` (stereo not given), the result was inactive.

As to `COc1ccc(OC(F)(F)F)cc1CN[C@H]1CCCN[C@H]1c1ccccc1`, the half-maximal activity concentration (AC50) was 32.8 µM (active).

As for `CCc1nc(N)nc(N)c1-c1ccc(Cl)cc1`, the outcome was inactive.

In the case of `O=C1CCCCC1`, the outcome was inactive.

On to `O=C(O)CN(CC(=O)O)CC(=O)O`, for which the outcome was inactive.

For `CC(=O)OC1CC(C)OC(C)O1` (stereo not given), the outcome was inactive.

Regarding `COC(=O)[C@H]1[C@H]2C[C@@H]3c4[nH]c5cc(OC)ccc5c4CCN3C[C@H]2C[C@@H](OC(=O)c2cc(OC)c(OC)c(OC)c2)[C@@H]1OC`, the concentration at half-maximal activity (AC50) is 25.8 µM (active).

With `CCCC[C@H]1CN(CC2CCOCC2)C(=O)OC12CCN(C1(C)CCN(C(=O)c3c(C)ncnc3C)CC1)CC2`, the outcome was inactive.

Read-out in another assay: Interleukin-8 (IL8), CXCL8 (gene 3576)
Description: BSK_3C_IL8: BioMAP Diversity Plus: 3C Assay for Interleukin-8 (IL8) Biomarker Activity (AID 2283020). As to conditions: primary human endothelial cells (HUVEC); actives raise or lower the signal. The method, boiled down:
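IL-8 was measured by ELISA in HUVEC cultures 24 h after chemical dosing, with gain or loss of signal fitted relative to DMSO. Parallel SRB total-protein staining tracked overt cytotoxicity.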
For the compound `CN(C)C(=O)NC1(c2ccccc2)CCN(CCC[C@]2(c3ccc(Cl)c(Cl)c3)CCCN(C(=O)c3ccccc3)C2)CC1`, the half-maximal activity concentration (AC50) was 7.16 µM (active).

For the compound `CCCCOC(=O)CCCCC(=O)OCCCC`, the result was inactive.

Take `C=CCCCCCCCCCCCC`: the outcome was inactive.

Regarding `Nc1nc(Cl)nc2c1ncn2[C@H]1C[C@H](O)[C@@H](CO)O1`, the result was inactive.

Regarding `Cc1ccc(C(C)(C)C)c(O)c1`, the result was inactive.

On to `Oc1ccccc1O`, for which the result was inactive.

For `CCCCC(CC)COC(=O)CCCCCCCC(=O)OCC(CC)CCCC` (stereo not given), the result was inactive.

For `CC(=O)[C@@]1(O)CC[C@H]2[C@@H]3CCC4=CC(=O)CC[C@]4(C)[C@H]3CC[C@@]21C`, the result was inactive.

In the case of `CCCCCCCCCCCCCCOS(=O)(=O)O`, the result was inactive.

For the compound `O=C(O)c1cccnc1`, the result was inactive.

`Nc1nc(=S)c2[nH]cnc2[nH]1`: the result was inactive.

On to `CCN(CC)CCOc1ccc(C(=C(Cl)c2ccccc2)c2ccccc2)cc1`, for which the half-maximal activity concentration (AC50) was 10.9 µM (active).

Consider `CCCCc1nc2cccnc2n1Cc1ccc(-c2ccccc2-c2nnn[nH]2)cc1`, for which the result was inactive.

With `CC(C)c1cccc(C(C)C)c1`, the result was inactive.

With `O=C1O[C@H]([C@H](O)CO)C(O)=C1O`, the outcome was inactive.

For `O=[Si]=O`, the result was inactive.

`CC(=O)O`: the result was inactive.

On to `CS(=O)(=O)c1ccc([C@@H](C[C@H]2CCC(=O)C2)C(=O)Nc2cnccn2)cc1Cl`, for which the outcome was inactive.

Turning to `CC(C)(O)c1ccc(CNC(=O)c2cccnc2Oc2ccc(F)cc2)cc1`, the outcome was inactive.

Regarding `O=NO`, the result was inactive.

For `CC(=O)O[C@]1(C(C)=O)CC[C@H]2[C@@H]3C=C(Cl)C4=CC(=O)[C@@H]5C[C@@H]5[C@]4(C)[C@H]3CC[C@@]21C`, the result was inactive.

`CCCCC(CC)CO` (stereo not given): the result was inactive.

Take `COc1ccc(OC(F)(F)F)cc1CN[C@H]1CCCN[C@H]1c1ccccc1`: the result was inactive.

As to `CCc1nc(N)nc(N)c1-c1ccc(Cl)cc1`, the outcome was inactive.

As for `O=C1CCCCC1`, the result was inactive.

Take `O=C(O)CN(CC(=O)O)CC(=O)O`: the result was inactive.

With `CC(=O)OC1CC(C)OC(C)O1` (stereo not given), the result was inactive.

For `COC(=O)[C@H]1[C@H]2C[C@@H]3c4[nH]c5cc(OC)ccc5c4CCN3C[C@H]2C[C@@H](OC(=O)c2cc(OC)c(OC)c(OC)c2)[C@@H]1OC`, the AC50 was 16.9 µM (active).

As for `CCCC[C@H]1CN(CC2CCOCC2)C(=O)OC12CCN(C1(C)CCN(C(=O)c3c(C)ncnc3C)CC1)CC2`, the result was inactive.

Read-out in a further assay: Monokine induced gamma interferon (MIG), CXCL9 (gene 4283)
The assay can be described thus: BSK_3C_MIG: BioMAP Diversity Plus: 3C Assay for Monokine induced gamma interferon (MIG) Biomarker Activity (AID 2283021).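 For AC50: MIG protein level measured by immunoassay in the treated endothelial cultures.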 Conditions: primary human endothelial cells (HUVEC); actives raise or lower the signal. The method, boiled down: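 ELISA measurement of MIG in human umbilical vein endothelial cells 24 h after treatment. Cytotoxicity tracked by SRB staining in parallel cultures; gain or loss of signal fitted relative to DMSO.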
Consider `CN(C)C(=O)NC1(c2ccccc2)CCN(CCC[C@]2(c3ccc(Cl)c(Cl)c3)CCCN(C(=O)c3ccccc3)C2)CC1`, for which the outcome was inactive.

For `CCCCOC(=O)CCCCC(=O)OCCCC`, the outcome was inactive.

As for `C=CCCCCCCCCCCCC`, the result was inactive.

As to `Nc1nc(Cl)nc2c1ncn2[C@H]1C[C@H](O)[C@@H](CO)O1`, the outcome was inactive.

As for `Cc1ccc(C(C)(C)C)c(O)c1`, the outcome was inactive.

Take `Oc1ccccc1O`: the result was inactive.

Take `CCCCC(CC)COC(=O)CCCCCCCC(=O)OCC(CC)CCCC` (stereo not given): the result was inactive.

On to `CC(=O)[C@@]1(O)CC[C@H]2[C@@H]3CCC4=CC(=O)CC[C@]4(C)[C@H]3CC[C@@]21C`, for which the result was inactive.

On to `CCCCCCCCCCCCCCOS(=O)(=O)O`, for which the outcome was inactive.

For the compound `O=C(O)c1cccnc1`, the result was inactive.

On to `Nc1nc(=S)c2[nH]cnc2[nH]1`, for which the result was inactive.

Turning to `CCN(CC)CCOc1ccc(C(=C(Cl)c2ccccc2)c2ccccc2)cc1`, the AC50 is 15.1 µM (active).

In the case of `CCCCc1nc2cccnc2n1Cc1ccc(-c2ccccc2-c2nnn[nH]2)cc1`, the outcome was inactive.

Regarding `CC(C)c1cccc(C(C)C)c1`, the outcome was inactive.

Take `O=C1O[C@H]([C@H](O)CO)C(O)=C1O`: the result was inactive.

With `O=[Si]=O`, the outcome was inactive.

Take `CC(=O)O`: the outcome was inactive.

Consider `CS(=O)(=O)c1ccc([C@@H](C[C@H]2CCC(=O)C2)C(=O)Nc2cnccn2)cc1Cl`, for which the outcome was inactive.

Consider `CC(C)(O)c1ccc(CNC(=O)c2cccnc2Oc2ccc(F)cc2)cc1`, for which the result was inactive.

Take `O=NO`: the outcome was inactive.

Turning to `CC(=O)O[C@]1(C(C)=O)CC[C@H]2[C@@H]3C=C(Cl)C4=CC(=O)[C@@H]5C[C@@H]5[C@]4(C)[C@H]3CC[C@@]21C`, the outcome was inactive.

For the compound `CCCCC(CC)CO` (stereo not given), the result was inactive.

Regarding `COc1ccc(OC(F)(F)F)cc1CN[C@H]1CCCN[C@H]1c1ccccc1`, the result was inactive.

In the case of `CCc1nc(N)nc(N)c1-c1ccc(Cl)cc1`, the result was inactive.

On to `O=C1CCCCC1`, for which the outcome was inactive.

Consider `O=C(O)CN(CC(=O)O)CC(=O)O`, for which the outcome was inactive.

For `CC(=O)OC1CC(C)OC(C)O1` (stereo not given), the outcome was inactive.

On to `COC(=O)[C@H]1[C@H]2C[C@@H]3c4[nH]c5cc(OC)ccc5c4CCN3C[C@H]2C[C@@H](OC(=O)c2cc(OC)c(OC)c(OC)c2)[C@@H]1OC`, for which the result was inactive.

As to `CCCC[C@H]1CN(CC2CCOCC2)C(=O)OC12CCN(C1(C)CCN(C(=O)c3c(C)ncnc3C)CC1)CC2`, the result was inactive.
